Screening results: PubChem BioAssay, several laboratories
Sampled rows, rich in hits. Any-hit rate of the full collection: about 32%.
PostGolgi ctrl: inhibits growth of the yeast control strain. efflux-deficient yeast background strain, growth absorbance A615, 16 h. inhibition, % at 10 µM. 98,000 compounds, 5% hits. AID 738
CYP2C19 inh: blocks human cytochrome P450 2C19. P33261. CYP2C19 Supersomes, luciferin-H EGE luminescence, 30 min. inhibition, % at 5 µM. 96,000 compounds, 21% hits. AID 778;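 active = CYP2C19 inhibition above a set limit at 5 µM in the primary screen, cut at about 50% in these data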;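 note: plate controls were negative control wells for no effect and 2.5 mM tranylcypromine positive control for full effect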
Target sequence (P33261 whole entry, looked up): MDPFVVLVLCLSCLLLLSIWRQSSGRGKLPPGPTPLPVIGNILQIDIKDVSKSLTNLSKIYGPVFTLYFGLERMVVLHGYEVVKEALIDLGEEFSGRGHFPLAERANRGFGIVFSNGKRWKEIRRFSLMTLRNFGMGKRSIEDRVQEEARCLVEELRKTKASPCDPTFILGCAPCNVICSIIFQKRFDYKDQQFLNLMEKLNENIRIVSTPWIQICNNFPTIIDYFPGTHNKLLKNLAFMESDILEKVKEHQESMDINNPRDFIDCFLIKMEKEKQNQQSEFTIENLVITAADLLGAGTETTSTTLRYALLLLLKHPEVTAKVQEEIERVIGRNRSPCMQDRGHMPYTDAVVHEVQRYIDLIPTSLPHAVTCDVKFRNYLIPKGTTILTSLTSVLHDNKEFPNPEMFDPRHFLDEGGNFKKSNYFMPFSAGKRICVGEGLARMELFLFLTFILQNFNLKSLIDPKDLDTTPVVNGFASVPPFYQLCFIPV
CYP2C9 act: activators of human CYP2C9. P11712. recombinant CYP2C9, luciferin-H conversion, luminescence; hits give high values; factor 1 = untreated enzyme, 0 = blocked. activation factor at 5 µM. 96,000 compounds, 1.4% hits. AID 1024;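 active = activation factor of 2 or more for CYP2C9 at a 5 µM dose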;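 note: 0 = sulfaphenazole-blocked wells and 1 = vehicle-only wells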
CYP2C19 act: cytochrome P450 2C19 (human) activation | recombinant CYP2C19, luciferin-H EGE luminescence; hits give high values; 0 = fully inhibited enzyme, 1 = untreated enzyme | P33261 | activation factor at 5 µM | 96,000 tested, under 10 active;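 active = activation factor of at least 2 at 5 µM in the primary screen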;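 note: 0 = wells with 2.5 mM tranylcypromine and 1 = vehicle-only wells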
CYP2C9 inhib: blocks human cytochrome P450 2C9; inhibition, % at 5 µM; AID 777; CYP2C9 Supersomes, luciferin-H conversion, luminescence; P11712; 96,000 compounds, 20% hits;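 active = blocking of liver enzyme CYP2C9 beyond about 50% at 5 µM, limit read from the data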
PostGolgi yeast: growth inhibition of a yeast mutant, post-Golgi transport screen; post-Golgi transport phenotypic cell assay; inhibition, % at 10 µM; 98,000 compounds, 0.9% hits; AID 739;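 note: yeast cells grown in 1536-well plates; yeast grown about 18 h at 30C before absorbance read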
* marks the source's active call; other numbers are inactive results; x = not tested or not shown. Cut-off read from the data, not from the text of the source, unless noted: active = inhibition above about 30%; inactive = the rest.

SMILES | PostGolgi ctrl | CYP2C19 inh | CYP2C9 act | CYP2C19 act | CYP2C9 inhib | PostGolgi yeast
Clc1ccc(-n2cnnn2)cc1 | 20.1 | 0.7 | 1.4 | 1 | -41.2 | 2.4
COc1ccc(NC(=O)CC2CCCCC2)cc1OC | 2.8 | 93.6* | 0.8 | 0.1 | 23.4 | 3.8
O=C(Nc1nc(-c2cccs2)cs1)c1cccc(S(=O)(=O)N2CCCCCC2)c1 | 8.2 | 71.6* | 0.1 | 0.3 | 93.7* | -4.7
CC1(C)CC(=O)C(C=NCCN2CCN(C(=S)Nc3ccccc3)CC2)=C(O)C1 | 1.4 | 31.7 | 0.9 | 0.7 | 8.0 | 7.8
C=CCNC1=C(Cl)C(=O)N(c2cccc(Cl)c2Cl)C1=O | -0.1 | 90.2* | 0.5 | 0.1 | 47.3 | 3.1
COCc1cc(C)nc(Nc2ccc(C)cc2C)c1C#N | -0.3 | -13.0 | 1.2 | 1.1 | -19.9 | 2.6
O=C(Cc1ccccc1)N/N=C/c1ccc(OCC(=O)Nc2ccccc2)cc1 | -4.0 | -5.6 | 0.9 | 1.1 | 9.1 | -4.8
Cc1ccc(NC(=O)N(C2CCCCC2)C(C)c2cccnc2)cc1C (stereo unspecified) | 90.4* | 6.7 | 1.1 | 0.9 | -8.6 | 99.0*
CC(=O)c1c(C)n(-c2ccccc2)c2ccc(OCC(O)CN3CCOCC3)cc12 (stereo unspecified) | 7.2 | 77.4* | 0.3 | 0.2 | 67.8* | -5.5
Cc1cc2nc(-c3ccc(SCc4ccccc4C#N)nc3)[nH]c2cc1C | -0.3 | 34.5 | 0.7 | 0.7 | 34.4 | 0.2
CCOC(=O)C(C)Sc1ncc(OC)c(Sc2ccc(Cl)cc2)n1 (stereo unspecified) | 14.4 | 45.2 | 0.2 | 0.5 | 82.6* | 12.2
Cc1sc(NC(=O)c2ccccc2)c(C(=O)NC(C)C)c1C | 13.0 | 5.3 | 0.5 | 0.9 | 53.0* | 1.3
Cc1ccc(S(=O)(=O)Cc2ccc(C(=O)NCCCN3CCCC3=O)o2)cc1 | 1.4 | 2.5 | 0.8 | 1 | 23.3 | 5.4
O=C(CN(Cc1ccco1)S(=O)(=O)c1cccs1)Nc1ccccc1C(F)(F)F | 13.2 | 90.1* | 0.2 | 0.1 | 78.8* | -4.8
O=C(O)c1oc2ccc(Br)cc2c1-n1cccc1 | x | -10.4 | 1 | 1.1 | -4.3 | x
COC(=O)C(NC(C)=O)(Nc1ccc(Br)cn1)C(F)(F)F (stereo unspecified) | 1.7 | 82.3* | 0.7 | 0.2 | 29.4 | 3.9
CCOC(=O)N1CCN(C(=O)C2CCN(Cc3nc(-c4ccccc4C)oc3C)CC2)CC1 | 1.8 | 27.6 | 1 | 0.7 | -2.9 | 4.7
CCOC(=O)c1c(C)oc2c1c(C(c1cccnc1)N1CCOCC1)c(O)c1ccccc12 (stereo unspecified) | 37.0* | 34.3 | 0.4 | 0.7 | 64.4* | -1.6
COC(=O)c1ccc(OCC(O)CN(CCO)CCO)cc1 (stereo unspecified) | 5.5 | -0.4 | 0.9 | 1 | 5.2 | 0.5
CC(C)(C)c1ccc(S(=O)(=O)n2c(CN3CCOCC3)nc3ccccc32)cc1 | 5.3 | 14.6 | 0.9 | 0.9 | 14.1 | -0.5
COC(=O)CC1NCCNC1=O (stereo unspecified) | -1.6 | -2.9 | 1.2 | 1 | -18.7 | -0.8
c1ccc(-c2cnc(-c3ccccc3)nc2)cc1 | 1.4 | 24.8 | 0.6 | 0.8 | 39.5 | 18.0
O=S(=O)(c1cccs1)N1CCN(CC(O)COC2CCCc3ccccc32)CC1 (stereo unspecified) | 11.9 | 34.0 | 0.4 | 0.7 | 62.0* | 9.1
Cc1c(C(=O)NCc2ccccc2)oc2ccc(S(=O)(=O)N3CCCC3)cc12 | 6.5 | 4.3 | 0.7 | 1 | 32.7 | -5.8
CCOC(=O)C(CC)Sc1nc2c(c(=O)[nH]c(=O)n2C)n1CCc1ccccc1 (stereo unspecified) | 11.5 | 60.0* | 0.2 | 0.4 | 78.2* | 3.8
CCN(C(=O)c1cccc(F)c1)c1ccccc1C | 14.6 | 83.0* | 0.4 | 0.2 | 61.2* | 2.3
CC(=O)Nc1sc2c(c1C(=O)N1CCOCC1)CCCCC2 | -4.4 | 5.5 | 0.9 | 0.9 | 5.5 | 10.7
CCOC(=O)C(Sc1ncnc2c1sc1nc(N3CCOCC3)c3c(c12)CCCC3)c1ccccc1 (stereo unspecified) | 7.4 | 9.9 | 0.6 | 0.9 | 39.1 | -1.8
Cc1cccc(Sc2c(C=O)c3ccccc3n2C)c1 | 24.1 | 80.9* | 0.2 | 0.2 | 77.4* | 3.6
COc1ccc(CCNC(=S)NC(=O)c2ccccc2)cc1OC | 18.4 | 60.9* | 0.7 | 0.4 | 28.1 | 4.5
